Assay outcomes as filed in PubChem.
HepG2 tox = HepG2 cytotoxicity, counter-screen for TGF-b inhibitors; HepG2 CAGA-GFP viability, ATP luminescence, 18 h; Potency, µM (highest dose often 46.1 µM), without a hit: at the highest dose activity change, negative = cytotoxicity, usual class: cytotoxic; 410,000 tested, 0.76% active
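CellTiter-Glo luminescence gave cytotoxicity after 18 hours at 37 degrees C. The cells were HepG2 CAGA-GFP in 1% FBS DMEM, stimulated with 500 pg/mL TGF-beta after compound addition. %Activity was normalised to no-cell wells (complete cell-killing) and DMSO (no toxicity), and curves were fitted and classified.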
TGFb SMAD3 inh = TGF-b pathway inhibition | HepG2 CAGA-GFP TGF-b/SMAD3 reporter, GFP fluorescence, 18 h; TGF-beta stimulated, 500 pg/mL final | Potency, µM (series often up to 46.1 µM), inactives show at the highest dose activity, negative = inhibition, most hits filed as inhibitors | 410,000 tested, 1.2% active; note: % is set by controls: 0 for no effect and ±100 for the full control effect; nearly all actives have a fitted effect of over 65% in size
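HEPG2 CAGA-GFP cells (1000/well, DMEM with 1% FBS) were pre-incubated 2 h at 37 degrees C, given compound by pin tool, then stimulated with TGF-beta at 500 pg/mL final for 18 h before per-cell GFP fluorescence imaging.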
S2 tox = cell viability loss in ATXN counter-screen. S2 cells (HEK-293 line with an ATXN2-luciferase reporter) viability, CellTiter-Fluor protease fluorescence, 24 h. Potency, µM (series often up to 56.7 µM), usual class: cytotoxic. 400,000 tested, 0.49% active. AID 651635; note: nearly all actives have a fitted effect of over 40% in size
ATXN2 expr inh = inhibitors of ATXN2 expression; HEK-293 ATXN2-luciferase reporter, luminescence, 24 h; AID 1745845; 360,000 tested, 0.72% active; Potency, µM (top dose mostly 57 µM), inactives show at the top dose activity change, negative = inhibition, usual class: inhibitors; note: % is set by controls: 0 for no effect and ±100 for the full control effect; nearly all actives have a fitted effect of over 55% in size
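qHTS (up to 57 uM final) was run with 24 h compound exposure of reporter cells at 37 °C. Each well was multiplexed: SteadyGlo luminescence measured ATXN2-luciferase expression after a fluorogenic Gly-Phe-AFC viability readout (25 uM final).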
HT1080 IDH1KD tx = kills HT-1080 cells with IDH1 knockdown | 360,000 tested, 2% active | HT-1080 IDH1 knockdown viability, ATP luminescence, 48 h | AID 686971 | Potency, µM (doses to about 46.1 µM), for inactives: top-dose activity, negative = toxicity, usual class: cytotoxic;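 note: 0% = DMSO wells and -100% = cell-free medium wells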
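Using the IDH1-knockdown HT-1080 line run in the same batch and compound series as the NT line, viability after 48 h at 37 °C was determined by CellTiter-Glo luminescence and expressed as % activity.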
HT1080-NT tox = kills 2HG-producing HT-1080-NT fibrosarcoma cells | 360,000 tested, 1.6% active | Potency, µM (top dose mostly 46.1 µM), for inactives: at the highest dose activity, negative = less viability, usual class: cytotoxic | HT-1080-NT fibrosarcoma viability, CellTiter-Glo ATP luminescence, 48 h | AID 686970;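 note: NT is the 2HG producing partner of a matched IDH1 knockdown line; 0% = DMSO-treated cells and -100% = media-only wells without cells; nearly all actives have a fitted effect of over 55% in size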
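Viability by CellTiter-Glo luminescence after 48 h compound exposure at 37C of HT-1080-NT cells (750/well, RPMI, 5% FBS). % activity scaled between DMSO wells and medium-only wells, then curve-fitted and categorized by curve class.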
* marks the source's active call; other numbers are inactive results; i = inactive; ? = inconclusive; nt = no result given; ! = a repeat was not active; [ ] = another dose, or the depositor's remark. The list is not random: actives were taken first. Their share in the collection is about 3.8%. Calls come from the whole dose curve; as a rule, active = well fitted curve in the direction sought with a large enough effect; inconclusive = small, poorly fitted or top-dose-only effect, or another doubt; inactive = no such curve, though single readings can be large; an effect the other way counts as inactive or inconclusive. Potency is the fitted concentration of half-maximal effect.

SMILES	HepG2 tox	TGFb SMAD3 inh	S2 tox	ATXN2 expr inh	HT1080 IDH1KD tx	HT1080-NT tox
COc1ccc(/C=C2/SC(=S)NC2=O)cc1OCc1ccccc1	-40%	-2%	?	-18%	-14%	-12%
O=C(NC(=S)NCCN1CCOCC1)c1ccccc1	-9%	-3%	i	22%	0%	-6%
Cc1ccc(C(C)C)c(OCC(=O)Nc2nc3c(s2)CCCC3)c1	-5%	?	nt	nt	nt	nt
Cc1ccc(NCN2C(=O)C(=O)c3ccccc32)nc1	-35%	6.3µM*	i	-17%	-25%	-10%
CN1C(=O)/C(=C\c2ccccc2F)Sc2ccc(C(=O)NC3CCN(Cc4ccccc4)CC3)cc21	-98%	?	i	?	16µM*	21µM*
COc1ccccc1N1CCN(CC(=O)Nc2ccc(CN3CCCCC3)cc2)CC1	-18%	-6%	i	-4%	-2%	2%
CCc1cccc(NC(=O)CN2C(=O)COc3ccc(S(=O)(=O)Nc4ccccc4)cc32)c1	-49%	?	?	-10%	nt	nt
N#Cc1c(Nc2ccccc2)s[nH]c1=O	-6%	?	i	-12%	-11%	-27%
COCCn1ccc2c(OCC(=O)Nc3cccc(NC(C)=O)c3)cccc2c1=O	18µM*	-4%	i	3%	-1%	-5%
Cc1ccc2nc(-c3ccccn3)c(Nc3ccc(F)cc3)n2c1	-14%	0%	?	?	nt	nt
CCn1c(-c2ccccc2F)nc2cc(NC(C)=O)cc(C(=O)N(C)Cc3cn(C)nc3C)c21	nt	nt	i	nt	nt	nt
Cc1cccc(OCC(=O)NNC(=O)c2cc3ccccc3oc2=O)c1	3.2µM*	?	i	9%	-3%[9.24 µM]	-2%
CCC(C)NC(=O)c1sc2nc(C)c(C(=O)Nc3ccc(Cl)cc3)c(-c3ccc(Br)cc3)c2c1N (stereo not drawn)	17%	20%	i	2%	nt	nt
O=C(Nc1ccc(C(=O)N2CCN(c3cccc(Cl)c3)CC2)cc1)c1nsc2ccccc12	-37%	28%	i	59%	nt	nt
COc1ccc(OC)c(-c2ccnc(-n3ncc(C(=O)NC(C)(C)CO)c3C3CC3)n2)c1	nt	nt	i	nt	nt	nt
CCCCCCCCCCCCCCCCn1cc[n+](C)c1	-103%	11µM*	20µM*	14µM*!	21µM*	16µM*
Cc1nc2c(C(=O)NCCc3ccccc3)c[nH]n2c(=O)c1Cc1ccc(F)cc1Cl	-49%	?	i	-12%	nt	nt
COc1cc(OC)cc(-c2cc3nc(C)c(CCC(=O)Nc4ccccc4OC)c(C)n3n2)c1	-34%	?	?	?	nt	nt
Cc1noc2ncnc(Oc3ccc4ccccc4c3)c12	-51%	-2%	i	3%	0%	9%
COc1ccc(-c2c(-c3cc(OC)c(OC)c(OC)c3)noc2C)cn1	-1%	?	?	3%	1.5µM*	?
OC[C@H]1O[C@@H](Oc2cc(O)cc(C=Cc3ccc(O)cc3)c2)[C@H](O)[C@@H](O)[C@H]1O	nt	nt	nt	15%	nt	nt
CCCCCOc1ccc(/C(C)=N/NC2=NCCN2)cc1	-104%	?	i	?	-12%	0%
COc1cc(C(=O)NCC2(N(C)C)CCCCC2)ccc1OCc1ccccc1	-25%	10%	i	-1%	9.2µM*	?
O=C(CSc1nc2ncccc2[nH]1)Nc1cc(F)ccc1F	-18%	-28%	nt	nt	nt	nt
CC(=O)ON=C1C=CC(=C(C#N)c2ccccc2)C=C1	-52%	?	14µM*	14µM*	5.8µM*	7.3µM*
SMILES	HepG2 tox	TGFb SMAD3 inh	S2 tox	ATXN2 expr inh	HT1080 IDH1KD tx	HT1080-NT tox
Cc1ccc(Cl)cc1NC(=S)N/N=C/c1cccc2ccccc12	11%	-4%	?	10%	2.6µM*	3.7µM*
COc1ccc(C2=C(C)C(N3CCC(C(=O)Nc4ccccc4F)CC3)=NS2(=O)=O)cc1	-5%	-2%	i	-12%	nt	nt
CCOc1ccc(-c2cc(CCCC(=O)Nc3cccc(OC)c3)no2)cc1	-27%	-15%	i	8.9µM*	18µM*	?
COC(=O)c1cc(S(N)(=O)=O)ccc1OC	nt	nt	i	7%	nt	nt
COc1ccc(Nc2c3c(nc4ccccc24)CCC3)cc1	-47%	11µM*	i	?	?	23µM*
CCCC(=O)NC1CC(=O)N(c2ccc3c(c2)OCCO3)C1 (stereo not drawn)	0%	-43%	nt	nt	nt	nt
CCCOc1ccc(/C=N/Nc2cccc([N+](=O)[O-])c2)c(O)c1	-27%	?	nt	28%	13µM*	15µM*
Cn1nc(-c2ccccc2)c(-c2ccccc2)c(C(=O)Nc2ccccc2C(N)=O)c1=O	-9%	0%	nt	nt	nt	nt
O=C(O)c1ccc(N=N/C(=N\Nc2ccc(C(=O)O)cc2)c2ccccc2)cc1	3%	1%	13µM*	1%	?	-9%
COCCCN(C(=S)Nc1cc(Cl)cc(Cl)c1)C(C)c1ccccn1 (stereo not drawn)	16µM*	?	i	nt	-12%	?
Cc1[nH]c2ccccc2c1C(=O)CN1CCN(C/C=C/c2ccccc2)CC1	-11%	-6%	i	-26%	?	23µM*
COc1ccccc1OCC(=O)NNC(=O)Nc1ccc(Cl)cc1	2%	-23%	i	-4%	5.8µM*	18µM*
CC1(Cc2cc(Cl)ccc2C(F)(F)F)C(=O)Nc2cc(C(F)(F)F)ccc21 (stereo not drawn)	18µM*	?	?	-19%	21µM*	?
CC(=NNC(=S)N1CCN(C2CCCCCC2)CC1)c1ccccn1	-79%	?	1.2µM*	-82%	?	21µM*
CCOc1ccc2nc(C)cc(Nc3cccc([N+](=O)[O-])c3)c2c1	-101%	?	nt	28µM*	18µM*	-28%
CCN(CC)CCn1c(=N)n(CC(O)COc2cccc(C)c2)c2ccccc21 (stereo not drawn)	-59%	?	?	-31%[11.3 µM]	21µM*	?
Cc1c(Br)c([N+](=O)[O-])nn1CC(=O)Nc1ccc(C(C)C)cc1	-27%	?	i	-6%	23µM*	-28%
Cc1cccc(Oc2ccc(Cl)cc2N)c1	20µM*	-32%	i	3%	-17%	-14%
